We go through nine molecules from PubChem BioAssay (EPA / NIEHS).

The subject of test [1] is Sodium/Iodide Symporter (NIS), SLC5A5 (gene 6528). As to the kind of experiment: CPHEA_Stoker_NIS_Inhibition_RAIU: CPHEA's Radioactive Iodide Uptake (RAIU) Assay for Sodium/Iodide Symporter (NIS) Inhibition, Stoker and Laws Labs (AID 2283841). Summed up: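 Iodide uptake through human NIS is measured in an engineered HEK293T line. Cells take up 125I (329pM final) for 2 hours at room temperature alongside chemicals at 0.001–100uM. Retained radioactivity is counted, and the signal is expressed against DMSO controls.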

The nature of test [2]: CPHEA_Stoker_NIS_Cytotoxicity: Cytotoxicity Assessment for CPHEA's Radioactive Iodide Uptake (RAIU) Assay for Sodium/Iodide Symporter (NIS) Inhibition, Stoker and Laws Labs (AID 2283897). In outline: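 ATP luminescence (Cell Titer Glo) measured viability, with loss of signal normalized to DMSO controls. Cells: hNIS-HEK293T-EPA, seeded 40 hours prior. Dosing: 0.001–100uM, 2 hours, room temperature, uptake buffer pH 7.4.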

Test [3] can be described thus: CEETOX_H295R_11DCORT_noMTC: CeeTox H295R High-throughput Steroidogenesis Assay for 11-Deoxycortisol (11DCORT), maximum tolerated concentration (MTC) filtered results only (AID 2283911; active means hit-call score of the fitted dose curve at least 0.9, where 1 is the maximum; inactive means score below 0.9). Conditions: actives raise or lower the signal. Summed up:
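H295R cells were prestimulated 48 h with 10 uM forskolin, then exposed 48 h to chemical (0.1% DMSO final). 11-Deoxycortisol in the medium was measured by MTBE extraction and HPLC-MS/MS, with bidirectional fitting versus DMSO and no MTC filtering of concentrations.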

The nature of test [4]: CEETOX_H295R_OHPREG_noMTC: CeeTox H295R High-throughput Steroidogenesis Assay for OH-Pregnenolone (OHPREG), maximum tolerated concentration (MTC) filtered results only (AID 2283912; active means hit-call score of the fitted dose curve at least 0.9, where 1 is the maximum; inactive means score below 0.9). The note with it: actives raise or lower the signal. In outline:
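Readout is HPLC-MS/MS quantification of 17alpha-hydroxypregnenolone released by forskolin-stimulated H295R cells over 48 h of chemical exposure, DMSO as baseline.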

Test [5] in a line: CEETOX_H295R_OHPROG_noMTC: CeeTox H295R High-throughput Steroidogenesis Assay for OH-Progesterone (OHPROG), maximum tolerated concentration (MTC) filtered results only (AID 2283914; active means hit-call score of the fitted dose curve at least 0.9, where 1 is the maximum; inactive means score below 0.9). Conditions: actives raise or lower the signal. In outline: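 Analysis uses all tested concentrations, without maximum-tolerated-concentration screening by MTT. H295R cells, forskolin-primed (10 uM, 48 h), receive chemical for 48 h; hormone in medium measured by HPLC-MS/MS, with bidirectional curve fitting against DMSO.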

Test [6] in a line: CEETOX_H295R_ANDR_noMTC: CeeTox H295R High-throughput Steroidogenesis Assay for Androstenedione (ANDR), maximum tolerated concentration (MTC) filtered results only (AID 2283915; active means hit-call score of the fitted dose curve at least 0.9, where 1 is the maximum; inactive means score below 0.9). Conditions: actives raise or lower the signal. Summed up: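 Androstenedione secreted into medium was measured by LC-MS/MS after MTBE extraction. Human adrenal H295R cells received 10 uM forskolin for 48 h before 48 h chemical exposure (0.1% DMSO). Gain or loss fitted against DMSO, including concentrations above the MTT-derived MTC.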

For test [7], the system named is zebrafish Estrogen Receptor (ER2b), gene 317733. As to the kind of experiment: ATG_zfER2b_XSP2: Attagene TRANS-FACTORIAL Multi-Species (XSP2) HepG2 Assay for zebrafish Estrogen Receptor (ER2b) (AID 2283823).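 Further: fitted upward as reporter gain over DMSO so potency reflects activation.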 Summed up: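 Reporter transcripts quantified by RT-PCR, fluorescent labelling and capillary electrophoresis after 24 h dosing of transfected HepG2 expressing zebrafish ER2b-GAL4 fusion. Medium contained 3 nM 6-alpha-fluorotestosterone plus 1.5 nM norgestrel; DMSO baseline.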

Test [8] addresses Estrogen receptor (Homo sapiens) (UniProt P03372). The test can be described thus: ATG_hERa_XSP2: Attagene TRANS-FACTORIAL Multi-Species (XSP2) HepG2 Assay for human Estrogen Receptor (ERa) (AID 2283827). In outline:
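Trans-activation of exogenous human ERa-Gal4 chimera read in HepG2 as reporter transcript after 24 h exposure; medium included 3 nM 6-alpha-fluorotestosterone and 1.5 nM norgestrel. Quantified by RT-PCR with capillary electrophoresis, positive-direction fitting against DMSO.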

Test [9] concerns frog Estrogen Receptor (ER2), gene 100174814. As to the kind of experiment: ATG_frER2_XSP2: Attagene TRANS-FACTORIAL Multi-Species (XSP2) HepG2 Assay for frog Estrogen Receptor (ER2) (AID 2283828). Summed up:
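Induction of reporter mRNA, baseline set by DMSO, is the endpoint. The panel was run in transfected HepG2 cells over 24 h, with 3 nM 6-alpha-fluorotestosterone and 1.5 nM norgestrel present to stimulate androgen receptor.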

For test [10], the target named is Peroxisome proliferator-activated receptor gamma (Homo sapiens) (UniProt P37231). As to the kind of experiment: ATG_hPPARg_XSP2: Attagene TRANS-FACTORIAL Multi-Species (XSP2) HepG2 Assay for human Peroxisome Proliferator-activated Receptor gamma (PPARg) (AID 2283829).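 Further: actives raise reporter mRNA above DMSO so AC50 reflects PPARg activation.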 Summed up: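 HepG2 cells transiently transfected with GAL4-UAS reporter units driven by chimeric NR-Gal4 proteins; androgen receptor stimulated with 3 nM 6-alpha-fluorotestosterone and 1.5 nM norgestrel. After 24 h, reporter mRNA quantified by RT-PCR and capillary electrophoresis versus DMSO.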
Sequence of Peroxisome proliferator-activated receptor gamma (Homo sapiens) (P37231 whole entry, looked up, the tested form may be a part): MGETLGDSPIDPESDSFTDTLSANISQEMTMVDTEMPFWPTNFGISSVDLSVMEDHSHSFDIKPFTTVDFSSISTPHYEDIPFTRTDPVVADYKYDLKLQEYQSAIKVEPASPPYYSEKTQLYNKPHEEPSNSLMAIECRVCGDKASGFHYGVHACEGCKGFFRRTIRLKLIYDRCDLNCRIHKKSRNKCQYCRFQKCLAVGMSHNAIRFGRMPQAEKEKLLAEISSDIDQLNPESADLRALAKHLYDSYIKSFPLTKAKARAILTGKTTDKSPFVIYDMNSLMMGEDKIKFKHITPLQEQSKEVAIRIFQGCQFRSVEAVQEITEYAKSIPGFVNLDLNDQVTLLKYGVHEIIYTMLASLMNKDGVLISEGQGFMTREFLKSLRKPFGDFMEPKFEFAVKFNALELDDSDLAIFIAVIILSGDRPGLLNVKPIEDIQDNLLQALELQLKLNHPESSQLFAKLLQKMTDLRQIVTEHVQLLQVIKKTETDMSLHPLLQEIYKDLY

Test [11] deals with mouse Peroxisome Proliferator-activated Receptor gamma (PPARg), Pparg (gene 19016) (UniProt P37238). The test can be described thus: ATG_mPPARg_XSP2: Attagene TRANS-FACTORIAL Multi-Species (XSP2) HepG2 Assay for mouse Peroxisome Proliferator-activated Receptor gamma (PPARg) (AID 2283830).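 Further: hits are gains in reporter mRNA above DMSO so AC50 marks activation.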 Summed up:
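Multiplexed TRANS reporter readout: after 24 h chemical exposure of transfected HepG2 cells (with 3 nM 6-alpha-fluorotestosterone, 1.5 nM norgestrel present), RNA reverse-transcribed, amplified, 6-FAM-labelled and resolved by capillary electrophoresis; mouse PPARg-Gal4 induction scored against DMSO.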

The target of test [12] is Nuclear receptor subfamily 1 group I member 2 (Mus musculus) (UniProt O54915). The test can be described thus: ATG_mPXR_XSP2: Attagene TRANS-FACTORIAL Multi-Species (XSP1) HepG2 Assay for mouse Pregnane X Receptor (PXR) (AID 2283831). Summed up: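 HepG2 cells transiently transfected with GAL4-UAS reporter units expressing chimeric NR-Gal4 proteins; 24 h compound exposure. Reporter mRNA quantified by RT-PCR and capillary electrophoresis fluorescence; gain of signal fitted against DMSO.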
Sequence of Nuclear receptor subfamily 1 group I member 2 (Mus musculus) (O54915 whole entry, looked up, the tested form may be a part): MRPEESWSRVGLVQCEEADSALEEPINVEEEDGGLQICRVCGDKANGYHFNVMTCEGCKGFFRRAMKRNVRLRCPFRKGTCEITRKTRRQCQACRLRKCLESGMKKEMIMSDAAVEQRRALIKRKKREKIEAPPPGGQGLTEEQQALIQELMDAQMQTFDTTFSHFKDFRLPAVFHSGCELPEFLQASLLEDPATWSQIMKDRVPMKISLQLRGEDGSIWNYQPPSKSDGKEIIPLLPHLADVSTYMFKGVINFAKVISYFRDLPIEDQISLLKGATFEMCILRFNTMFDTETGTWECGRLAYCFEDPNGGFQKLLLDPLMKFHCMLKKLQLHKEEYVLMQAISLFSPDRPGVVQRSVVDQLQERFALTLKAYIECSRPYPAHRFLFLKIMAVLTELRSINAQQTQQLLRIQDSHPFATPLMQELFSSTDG

In test [13] the target is zebrafish Thyroid Hormone Receptor alpha (TRa), thraa (gene 30670) (UniProt Q98867). The test can be described thus: ATG_zfTRa_XSP2: Attagene TRANS-FACTORIAL Multi-Species (XSP1) HepG2 Assay for zebrafish Thyroid Hormone Receptor alpha (TRa) (AID 2283832).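 Further: actives raise zebrafish TRa-Gal4 reporter transcript above DMSO baseline.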 In outline: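 Chimeric zebrafish TRa-Gal4 activity read in transfected human HepG2 as GAL4-UAS reporter transcripts, 24 h post-dose, via RT-PCR with labeled primer extension and capillary electrophoresis. Medium also carries 3 nM 6-alpha-fluorotestosterone and 1.5 nM norgestrel; DMSO baseline.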
Sequence of zebrafish Thyroid Hormone Receptor alpha (TRa), thraa (gene 30670) (Q98867 whole entry, looked up, the tested form may be a part): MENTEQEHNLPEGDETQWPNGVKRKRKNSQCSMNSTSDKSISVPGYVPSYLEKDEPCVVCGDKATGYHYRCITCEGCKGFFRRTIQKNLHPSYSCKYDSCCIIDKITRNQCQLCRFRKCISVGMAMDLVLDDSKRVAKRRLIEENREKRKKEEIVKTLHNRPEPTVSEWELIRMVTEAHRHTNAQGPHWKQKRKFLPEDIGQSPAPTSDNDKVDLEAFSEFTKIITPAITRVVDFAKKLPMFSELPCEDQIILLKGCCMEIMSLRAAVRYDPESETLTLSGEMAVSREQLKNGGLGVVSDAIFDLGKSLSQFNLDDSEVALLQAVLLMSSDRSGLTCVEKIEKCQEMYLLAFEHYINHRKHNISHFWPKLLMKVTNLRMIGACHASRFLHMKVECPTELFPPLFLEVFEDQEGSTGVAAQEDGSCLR

The test system of test [14] is zebrafish Peroxisome Proliferator-activated Receptor gamma (PPARg), gene 557037. The test can be described thus: ATG_zfPPARg_XSP2: Attagene TRANS-FACTORIAL Multi-Species (XSP2) HepG2 Assay for zebrafish Peroxisome Proliferator-activated Receptor gamma (PPARg) (AID 2283833).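 Further: actives increase reporter signal over DMSO so AC50 reflects activation.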 In outline: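 HepG2 cells transiently transfected with multiplexed GAL4-UAS reporter units expressing chimeric NR-Gal4 receptors, dosed 24 h. Reporter mRNA quantified by RT-PCR, fluorescent labelling, HpaI digestion and capillary electrophoresis; gain of signal fitted against DMSO.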

The test system of test [15] is turtle Thyroid Hormone Receptor, alpha (TRa), gene 101949057. As to the kind of experiment: ATG_trTRa_XSP2: Attagene TRANS-FACTORIAL Multi-Species (XSP1) HepG2 Assay for turtle Thyroid Hormone Receptor, alpha (TRa) (AID 2283834).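 Further: hits raise reporter mRNA over the DMSO baseline so AC50 marks activators.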 In outline:
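HepG2 cells transiently transfected with GAL4-UAS reporter units for chimeric turtle TRa-Gal4; mRNA measured 24 h after dosing by RT-PCR and capillary electrophoresis fluorescence, gain of signal fitted against DMSO.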

The nature of test [16]: ATG_M_61_XSP2: Attagene TRANS-FACTORIAL Multi-Species (XSP2) HepG2 Assay for M61 Transcription Factor (Internal Marker) (AID 2283835; active means hit-call score of the fitted dose curve at least 0.9, where 1 is the maximum; inactive means score below 0.9;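 further: active means a rise in signal above the DMSO baseline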). Summed up: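 Signal was mRNA induction detected as fluorescence after RT-PCR and capillary electrophoresis, analysed in the gain direction with DMSO as baseline. HepG2 cells transiently carrying reporter constructs received chemicals for 24 h.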

Test [17] concerns the target zebrafish Thyroid Hormone Receptor beta (TRb), thrb (gene 30607) (UniProt Q9PVE4). As to the kind of experiment: ATG_zfTRb_XSP2: Attagene TRANS-FACTORIAL Multi-Species (XSP1) HepG2 Assay for zebrafish Thyroid Hormone Receptor beta (TRb) (AID 2283836).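 Further: potency for induction of reporter signal above DMSO so agonist direction.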 In outline:
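Reporter transcripts measured by RT-PCR, 6-FAM labelling, HpaI digestion and capillary electrophoresis after 24 h chemical exposure. Human HepG2 cells carry an exogenous zebrafish TRb-GAL4 chimera; medium included 3 nM 6-alpha-fluorotestosterone plus 1.5 nM norgestrel.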

For test [18], the target named is human Thyroid hormone Receptor alpha (TRa), THRA (gene 7067) (UniProt P10827). As to the kind of experiment: ATG_hTRa_XSP2: Attagene TRANS-FACTORIAL Multi-Species (XSP2) HepG2 Assay for human Thyroid hormone Receptor alpha (TRa) (AID 2283838). In outline:
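Reporter transcripts were read by RT-PCR with fluorescent primer extension, HpaI digestion and capillary electrophoresis. These came from HepG2 cells carrying multiplexed TRa-Gal4 TRANS constructs, harvested 24 hours after dosing. The medium also held 6-alpha-fluorotestosterone (3 nM) and norgestrel (1.5 nM), and increases were fitted against DMSO.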

The target of test [19] is frog Thyroid hormone Receptor alpha (TRa), thra-a (gene 397942) (UniProt P15204). The test can be described thus: ATG_frTRa_XSP2: Attagene TRANS-FACTORIAL Multi-Species (XSP2) HepG2 Assay for frog Thyroid hormone Receptor alpha (TRa) (AID 2283839).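 Further: AC50 reflects induction of frog TRa-driven reporter mRNA above DMSO baseline.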 Summed up: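 HepG2 transiently transfected with multiplexed GAL4-UAS reporters driven by frog TRa-Gal4 chimeras; 24 h chemical exposure. Reporter mRNA quantified by RT-PCR, FAM labelling, HpaI digestion and capillary electrophoresis; gain of signal versus DMSO.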
Sequence of frog Thyroid hormone Receptor alpha (TRa), thra-a (gene 397942) (P15204 whole entry, looked up, the tested form may be a part): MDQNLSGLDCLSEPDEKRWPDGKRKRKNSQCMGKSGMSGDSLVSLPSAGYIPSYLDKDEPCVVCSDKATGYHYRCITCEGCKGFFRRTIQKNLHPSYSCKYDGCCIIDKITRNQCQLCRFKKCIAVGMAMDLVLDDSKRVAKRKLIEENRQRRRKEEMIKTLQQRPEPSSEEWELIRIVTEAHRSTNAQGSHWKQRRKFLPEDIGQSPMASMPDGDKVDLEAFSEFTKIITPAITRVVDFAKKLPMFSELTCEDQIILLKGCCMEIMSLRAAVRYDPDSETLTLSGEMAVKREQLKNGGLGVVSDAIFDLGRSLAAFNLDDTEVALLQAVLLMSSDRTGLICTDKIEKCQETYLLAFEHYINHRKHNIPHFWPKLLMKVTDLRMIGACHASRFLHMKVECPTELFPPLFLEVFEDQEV

In test [20] the target is human Thyroid hormone Receptor beta (TRb), THRB (gene 7068) (UniProt P10828). As to the kind of experiment: ATG_hTRb_XSP2: Attagene TRANS-FACTORIAL Multi-Species (XSP2) HepG2 Assay for human Thyroid hormone Receptor beta (TRb) (AID 2283840).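 Further: actives raise reporter mRNA so potency reflects agonist-like gain of signal.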 Summed up: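 HepG2 transiently transfected with a multi-species panel including a human TRb–Gal4 chimera driving Gal4-UAS reporters; medium contained 3 nM 6-alpha-fluorotestosterone and 1.5 nM norgestrel. 24 h dosing; RT-PCR/capillary electrophoresis readout; positive-direction fit vs DMSO.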
Sequence of human Thyroid hormone Receptor beta (TRb), THRB (gene 7068) (P10828 whole entry, looked up, the tested form may be a part): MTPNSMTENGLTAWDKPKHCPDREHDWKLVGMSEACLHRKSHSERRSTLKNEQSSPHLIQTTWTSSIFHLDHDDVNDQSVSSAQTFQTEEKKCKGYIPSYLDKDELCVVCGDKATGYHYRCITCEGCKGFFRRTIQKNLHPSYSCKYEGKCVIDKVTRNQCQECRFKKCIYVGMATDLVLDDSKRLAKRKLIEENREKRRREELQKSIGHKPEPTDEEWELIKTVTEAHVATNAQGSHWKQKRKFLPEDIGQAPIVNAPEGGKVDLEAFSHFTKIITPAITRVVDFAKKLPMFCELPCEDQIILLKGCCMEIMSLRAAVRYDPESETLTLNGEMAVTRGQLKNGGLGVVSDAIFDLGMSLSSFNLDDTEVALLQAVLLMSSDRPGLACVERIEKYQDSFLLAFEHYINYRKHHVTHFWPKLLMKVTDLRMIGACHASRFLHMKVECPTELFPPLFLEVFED

The AC50 is the concentration at which the activity in the assay is half-maximal.

Inconclusive results are not listed. Activity calls are given as the source filed them. How the source made its calls, unless noted: active means hit-call score of the fitted dose curve at least 0.9, where 1 is the maximum; inconclusive means response in the unintended direction; inactive means score below 0.9.

Sequence of zebrafish Thyroid Hormone Receptor beta (TRb), thrb (gene 30607) (Q9PVE4 whole entry, looked up, the tested form may be a part): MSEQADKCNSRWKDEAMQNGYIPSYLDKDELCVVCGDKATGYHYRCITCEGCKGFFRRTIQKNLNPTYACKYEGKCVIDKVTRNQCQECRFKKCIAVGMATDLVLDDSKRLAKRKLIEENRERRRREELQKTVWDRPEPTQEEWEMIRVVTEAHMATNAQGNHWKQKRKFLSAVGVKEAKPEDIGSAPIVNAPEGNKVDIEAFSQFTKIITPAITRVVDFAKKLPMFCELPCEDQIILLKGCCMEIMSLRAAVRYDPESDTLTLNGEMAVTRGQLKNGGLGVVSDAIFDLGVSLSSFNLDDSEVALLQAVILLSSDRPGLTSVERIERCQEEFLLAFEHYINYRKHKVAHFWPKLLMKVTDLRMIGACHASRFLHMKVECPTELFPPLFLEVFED
Sequence of mouse Peroxisome Proliferator-activated Receptor gamma (PPARg), Pparg (gene 19016) (P37238 whole entry, looked up, the tested form may be a part): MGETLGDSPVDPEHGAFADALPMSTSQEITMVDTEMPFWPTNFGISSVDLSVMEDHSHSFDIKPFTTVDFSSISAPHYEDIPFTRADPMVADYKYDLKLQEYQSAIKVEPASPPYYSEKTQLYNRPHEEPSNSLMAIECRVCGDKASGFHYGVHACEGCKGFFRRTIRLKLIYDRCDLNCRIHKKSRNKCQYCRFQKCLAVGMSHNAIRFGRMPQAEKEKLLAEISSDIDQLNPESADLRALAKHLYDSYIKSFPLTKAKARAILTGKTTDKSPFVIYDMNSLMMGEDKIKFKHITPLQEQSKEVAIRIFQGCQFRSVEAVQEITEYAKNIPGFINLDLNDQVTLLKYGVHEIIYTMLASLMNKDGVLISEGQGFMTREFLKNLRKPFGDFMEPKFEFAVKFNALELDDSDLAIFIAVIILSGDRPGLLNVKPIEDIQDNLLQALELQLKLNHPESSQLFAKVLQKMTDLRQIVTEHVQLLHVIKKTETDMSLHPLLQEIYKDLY
Sequence of human Thyroid hormone Receptor alpha (TRa), THRA (gene 7067) (P10827 whole entry, looked up, the tested form may be a part): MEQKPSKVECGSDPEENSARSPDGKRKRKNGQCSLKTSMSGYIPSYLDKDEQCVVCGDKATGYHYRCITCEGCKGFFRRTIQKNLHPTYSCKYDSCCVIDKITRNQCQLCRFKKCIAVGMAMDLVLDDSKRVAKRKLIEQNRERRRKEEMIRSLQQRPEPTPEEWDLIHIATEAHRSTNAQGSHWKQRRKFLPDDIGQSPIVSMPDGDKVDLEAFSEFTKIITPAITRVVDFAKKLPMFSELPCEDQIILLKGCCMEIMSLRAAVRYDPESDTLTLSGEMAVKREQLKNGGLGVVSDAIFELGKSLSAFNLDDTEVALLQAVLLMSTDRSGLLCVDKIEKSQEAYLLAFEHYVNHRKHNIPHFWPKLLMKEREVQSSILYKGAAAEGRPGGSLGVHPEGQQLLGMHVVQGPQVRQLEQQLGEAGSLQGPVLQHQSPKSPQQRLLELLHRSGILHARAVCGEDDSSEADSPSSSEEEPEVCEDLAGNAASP
Sequence of Estrogen receptor (Homo sapiens) (P03372 whole entry, looked up, the tested form may be a part): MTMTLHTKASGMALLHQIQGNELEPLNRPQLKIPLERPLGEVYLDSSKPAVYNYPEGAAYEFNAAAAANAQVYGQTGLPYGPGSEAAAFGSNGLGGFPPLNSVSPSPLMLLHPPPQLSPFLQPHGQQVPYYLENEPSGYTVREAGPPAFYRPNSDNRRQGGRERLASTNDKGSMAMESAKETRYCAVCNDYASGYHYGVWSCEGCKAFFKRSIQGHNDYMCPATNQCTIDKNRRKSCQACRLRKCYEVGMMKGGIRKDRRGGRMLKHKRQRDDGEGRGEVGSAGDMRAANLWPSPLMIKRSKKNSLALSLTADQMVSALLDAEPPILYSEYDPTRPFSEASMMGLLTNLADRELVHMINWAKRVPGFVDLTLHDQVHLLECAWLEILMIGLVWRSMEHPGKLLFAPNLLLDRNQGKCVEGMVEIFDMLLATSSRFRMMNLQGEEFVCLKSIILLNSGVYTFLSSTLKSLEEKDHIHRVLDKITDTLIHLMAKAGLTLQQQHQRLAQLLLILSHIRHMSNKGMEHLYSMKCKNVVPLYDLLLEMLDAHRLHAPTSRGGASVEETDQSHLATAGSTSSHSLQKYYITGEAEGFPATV

As to `c1ccc(C(O[C@@H]2CCCN(CCc3ccc4c(c3)OCO4)C2)c2ccccc2)cc1`, the outcome in test [1] and in [2] was inactive.
With `CCc1ccc(O)c(C(C)(C)C)c1`, the outcome in [1] and in test [2] was inactive.
Take `CCCCC(CC)C(=O)OCCOCCOCCOC(=O)C(CC)CCCC` (centres undefined): the outcome in test [1] and in [2] was inactive.
Regarding `O=S(=O)(O)CCC(F)(F)C(F)(F)C(F)(F)C(F)(F)C(F)(F)C(F)(F)F`, the result in test [1] was inactive.
Take `Cc1nccn1-c1ccc(Sc2cccc(C3(C(N)=O)CCOCC3)c2)cc1`: the outcome in test [1] and in test [2] was inactive.
As to `OCC(CO)(CO)CO`, the outcome in test [1] and in [2] was inactive.
As to `Cc1nc(-c2ccccn2)ncc1C(=O)Nn1cc(C)c2cc(F)ccc21`, the AC50 in [3] was 13.2 µM (active); in test [4], 4.1 µM (active); in test [5] it was 8.28 µM (active); in test [6], 22.5 µM (active).
For the molecule `CC(C)C(=O)Nc1ccc([N+](=O)[O-])c(C(F)(F)F)c1`, the AC50 in [7] was 70.8 µM (active); in test [8], 27.2 µM (active); in test [10], 53.9 µM (active); in [11], 82.6 µM (active); in test [12], 100 µM (active); in [15], 35.9 µM (active). Moreover, the AC50 in test [17] is 65.2 µM (active); in [18], 50.1 µM (active); in [19], 42.2 µM (active); in [20] it was 62.4 µM (active). Besides, the result in test [9], in test [13], in [14], in [16], in test [1] and in test [2] was inactive.
Consider `c1ccc2cc3ccccc3cc2c1`, for which the result in [3], in test [4] and in test [5] was inactive.
